High-throughput results from PubChem BioAssay.
Rows were chosen to be rich in hits. Some 2.8% of all compounds tested hit in one or more screens of this group.
PAX8 inh HTS – inhibitors of PAX8 transcriptional activity in RMG-I cells. AID 652154. inhibition, % at 12.6 µM. 360,000 compounds, 1.2% hits. RMG-I TPO-luciferase reporter, SteadyGlo, 24 h;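 active = mean replicate inhibition at least 60% with every replicate also reaching 60%; inconclusive = only one of the two criteria is met; inactive = mean below 60% and not all replicates reaching 60%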;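 also: luciferase light reporting Pax8 driven TPO promoter activity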
TRPM1 prom inh – reduces MITF-dependent TRPM1 promoter luciferase signal. 330,000 compounds, 0.83% hits. SK-MEL-5 TRPM1 promoter luciferase, 24 h. inhibition, % at 12.5 µM. AID 488899;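 active = mean inhibition across replicates of 60% or more, whatever share of single replicates reaches that level; inconclusive = some that reach 60%, reason not given; inactive = mean inhibition across replicates below 60%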
Shn3 inh set2 – inhibitors of Schnurri-3 3'UTR reporter in osteoblasts | Clone20 osteoblast Shn3 3'UTR firefly luciferase, 24 h | inhibition, % at 12.5 µM | 360,000 compounds, 0.52% hits | AID 588674;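 active = mean inhibition of at least 75% with every replicate also reaching 75%; inconclusive = mean inhibition at least 75% but some replicate below; inactive = mean inhibition below 75%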
LMP1 NFkB inh – inhibitors of Epstein-Barr LMP1-induced NF-kappaB reporter; LMP1-induced NF-kappaB luciferase reporter cells, luminescence; inhibition, % at 12.5 µM; 350,000 compounds, 0.69% hits; AID 504558; in the data active = inhibition above about 41%; inconclusive = no clear call, values can overlap the other calls
Peg3 prom inh – reduces Peg3 promoter-driven luciferase expression in HeLa; inhibition, % at 20 µM; AID 588405; HeLa PEG-Prom luciferase reporter, luminescence, overnight; 360,000 compounds, 1.7% hits;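 active = inhibition of at least 50% at 20 µM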
HIF-2a block – inhibitors of HIF-2a. 360,000 compounds, 0.72% hits. inhibition, % at 18.8 µM. 786-0 RCC cells HIF-2a reporter, luciferase luminescence, overnight;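 active = inhibition of the luminescence signal of 40% or more relative to plate controls, in a single-dose primary screen at 18.75 µM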
Hits are given with their value; . = inactive; ? = inconclusive; / = no result shown.

SMILES	PAX8 inh HTS	TRPM1 prom inh	Shn3 inh set2	LMP1 NFkB inh	Peg3 prom inh	HIF-2a block
Cc1cccc(Nc2nc(Cl)ncc2F)c1C	.	.	.	53	.	.
COCCNC(=O)/C(C#N)=C/c1cccc(/C=C(\C#N)C(=O)NCCOC)c1	.	65	.	.	.	.
O=C(Nc1ccccc1)c1ccccc1NS(=O)(=O)c1ccc(Cl)s1	/	.	.	.	.	.
C#CCN(C[C@@H]1[C@@H](OC(=O)NCc2ccc(OC)c(OC)c2)[C@@H](OC(=O)NCc2ccc(OC)c(OC)c2)Cn2c(=O)ccc(=O)n21)S(=O)(=O)c1ccc(C)cc1	113	/	.	.	.	.
Cc1ccc(C)c(Cn2c(O)c(N=NC(=S)Nc3ccccc3F)c3ccccc32)c1	.	.	.	45.3	.	.
CN1CCN(CCCNC(=O)c2ccc(/C=C3\Sc4ccccc4N(Cc4ccc(F)cc4)C3=O)cc2)CC1	.	.	.	.	104	.
O=C(NC[C@@H]1CC[C@H]2[C@H](CN2Cc2cccc(Cl)c2)O1)C1CC1	.	/	/	/	/	/
COCC(=O)N1C[C@H](C)[C@@H](OC)CN(C)C(=O)c2cc(NC(=O)c3ccccc3)ccc2OC[C@@H]1C	.	/	/	/	/	/
COCCn1c(SCC(=O)N2CCC(C)CC2)nc2ccccc2c1=O	/	.	.	.	.	.
O=Nc1c(O)[nH]c2ccc(Cl)c(Cl)c12	.	.	.	.	57	.
Cc1cccc(CN2CCc3c([nH]c4ccccc34)C2)c1	.	.	.	.	.	.
C[C@@H]1CN([C@H](C)CO)C(=O)c2cc(NS(=O)(=O)c3ccc(Cl)cc3)ccc2O[C@@H](C)CCCCO[C@@H]1CN(C)S(=O)(=O)c1ccccc1	.	/	/	/	/	/
Cc1ccnc(NC(=O)c2ccc(OCC3CCCO3)cc2)c1 (centres undefined)	.	.	.	45	.	.
C=CCN=c1scc(C)n1/N=C/c1ccc(O)c(O)c1	.	.	91.7	.	.	.
CC(C)OCC(O)CN1CCN(CCN2C(=O)c3cccc4cccc(c34)C2=O)CC1 (centres undefined)	.	.	.	.	.	.
C[C@@H]1CN([C@H](C)CO)C(=O)c2cccc(NC(=O)Nc3cccc4ccccc34)c2O[C@@H]1CN(C)S(C)(=O)=O	.	/	/	/	/	/
COc1ccc(S(=O)(=O)Nc2ccc3c(c2)C(=O)N([C@H](C)CO)C[C@H](C)[C@H](CN(C)C(=O)Nc2ccc(C(F)(F)F)cc2)OCCCC[C@H](C)O3)cc1	.	/	/	/	/	/
CC(C)C[C@H]1CNC(=S)N1C[C@H]1CCCN1C[C@H](CC(C)C)N1C[C@H](Cc2ccc(O)cc2)N(CC2CCCCCC2)C1=S	.	/	.	/	87	.
Cc1cc(OCC(=O)NC(C)C)cc(C)c1Br	65	.	.	.	.	.
CC[C@H](C)[C@@H](C(=O)NCCCCCCCCCCC(=O)N1CCN(C(=O)OC(C)(C)C)CC1)n1cc(CCCCCNC(=O)OC(C)(C)C)nn1	63	65	89	.	.	.
COc1ccc(/C=N/Nc2nnc(-c3ncc[nH]3)c3ccccc23)cc1	/	.	.	.	.	.
CN(CC(=O)NC1CCCCC1)S(=O)(=O)c1ccc(Cl)cc1	.	.	.	.	91	.
Cc1ccc(C(=O)NNC(=O)c2ccc(S(=O)(=O)N3CCCCC3)cc2)cc1	.	.	.	.	.	.
N#CC(c1ccc(Cl)cc1)c1cccc(Cl)n1 (centres undefined)	.	.	.	.	.	.
CC(=O)c1ccc(Nc2nc(C(N)Cc3ccc(C(F)(F)F)cc3)cs2)cc1 (centres undefined)	.	/	.	/	.	.
SMILES	PAX8 inh HTS	TRPM1 prom inh	Shn3 inh set2	LMP1 NFkB inh	Peg3 prom inh	HIF-2a block
CCOC(=O)C(=O)Nc1nc(-c2ccc3c(c2)CCN3C(=O)C2CC2)c(C)s1	.	.	.	.	.	.
CC(=O)c1cccc(NC(=O)c2cccc3c(-c4cnn(C)c4)coc23)c1	.	/	.	/	58	.
CCc1cnc(Nc2nc(C(N)Cc3ccc(Cl)cc3)cs2)nc1 (centres undefined)	.	/	.	/	.	.
Cc1ccc(-c2csc(N3CCN(CCCn4c(C(F)(F)F)nc5ccccc54)CC3)n2)cc1	.	.	.	.	.	.
CCC(=O)N1CCCCN2[C@H](C1)[C@H](c1ccc(/C=C/c3ccccc3)cc1)[C@@H]2CO	.	/	/	/	/	/
C[C@H](CO)N1C[C@H](C)[C@@H](CN(C)Cc2ccc(-c3ccccc3)cc2)Oc2ccc(NC(=O)c3ccncc3)cc2CC1=O	.	/	/	/	/	/
CCCc1nc2ccc(NC(=O)c3cccs3)cc2c(=O)n1Cc1ccccc1Cl	.	.	.	.	.	.
